Laboratory results reported in PubChem BioAssay (NCATS).
Results filed as inconclusive are left out. Where a call stands in place of a potency, no number is given. Active and inactive are the calls of the source. Calls follow the shape of the dose curve; as a rule, active = well fitted curve in the direction sought with a large enough effect; inconclusive = small, poorly fitted or top-dose-only effect, or another doubt; inactive = no such curve, though single readings can be large; an effect the other way counts as inactive or inconclusive. Positions of bridges follow the written chain, without caps; N, C: chain ends. Non-standard residues stand in square brackets, D forms with d. Residues, ends and D or L forms follow the SMILES beside them. ξ: configuration not given here. *: point of attachment. Octanoyl(6-Me) = CCC(C)CCCCC(=O)*; ξThr(3R) = C[C@@H](O)C(N)C(=O)O; dDab = NCC[C@@H](N)C(=O)O; Dab = NCC[C@H](N)C(=O)O; Cbz = O=C(OCc1ccccc1)*

Assays:
[1] = molecular target: Calcium and integrin-binding protein 1 (Homo sapiens) (UniProt Q99828); assay: Primary qHTS for Identification of Calcium Integrin Binding Protein 1 (CIB1) Competitor (AID 1508620);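 also: GST tagged CIB1 binding a fluorescein labelled alphaIIb integrin peptide tracer; top concentration of the series differs between compounds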
Calcium and integrin-binding protein 1 (Homo sapiens), sequence (Q99828 whole entry, looked up): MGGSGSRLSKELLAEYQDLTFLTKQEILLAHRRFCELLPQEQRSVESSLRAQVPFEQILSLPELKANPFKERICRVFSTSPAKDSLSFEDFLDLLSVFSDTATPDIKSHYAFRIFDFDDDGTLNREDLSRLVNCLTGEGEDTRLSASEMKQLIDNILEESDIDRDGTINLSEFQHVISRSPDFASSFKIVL
Method in brief: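 Fluorescence polarization competition: GST-tagged CIB1 (1 uM final) preincubated with compound 15 min at room temperature, then FITC-labelled alphaIIb peptide (100 nM final) added. After 15 min at room temperature, polarization read at Ex 480/Em 540.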

[2] = Primary qHTS for small molecule stabilizers of the endoplasmic reticulum resident proteome: Secreted ER Calcium Modulated Protein (SERCaMP) assay (AID 1508630)
Method in brief: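 The SH-SY5Y reporter protocol was run at 3 concentrations up to 38.3 uM (primary) or 11 concentrations (follow-up): 16 h compound, 100 nM thapsigargin for 4 h, then extracellular luciferase luminescence.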

Structure (SMILES) | Potency [1] | outcome [2]
C[C@](Cc1c[nH]c2ccccc12)(NC(=O)OC1C2CC3CC(C2)CC1C3)C(=O)NC[C@H](NC(=O)CCC(=O)O)c1ccccc1 (stereo partly drawn) | inactive | inactive
COC1=C2C[C@@H](C)C[C@H](OC)[C@@H](O)[C@@H](C)C=C(C)[C@H](OC(N)=O)[C@@H](OC)C=CC=C(C)C(=O)NC(=CC1=O)C2=O | inactive | inactive
CCOC(=O)N1CCN([N+]([O-])=NOc2ccc([N+](=O)[O-])cc2[N+](=O)[O-])CC1 | inactive | inactive
CC(C)C[C@@H](C=O)NC(=O)[C@H](CC(C)C)NC(=O)[C@H](CC(C)C)NC(=O)OCc1ccccc1 (Cbz-Leu-Leu-Leu-aldehyde) | inactive | inactive
Cn1cnc(=N)c2[nH]cnc21 | inactive | inactive
CC(Oc1ccc(O)cc1)(P(=O)(O)O)P(=O)(O)O | inactive | inactive
O=C(C=CC=Cc1ccc2c(c1)OCO2)N1CCCCC1 | inactive | inactive
CC(C)NC[C@@H](C(=O)N1CCN(c2ncnc3c2[C@H](C)C[C@H]3O)CC1)c1ccc(Cl)cc1 | inactive | inactive
CN1C(C(=O)Nc2ccccn2)=C(O)c2sc(Cl)cc2S1(=O)=O | inactive | inactive
NC(=O)N1CCC(CC(=O)N2CCC([C@H]3c4ncc(Br)cc4CCc4cc(Cl)cc(Br)c43)CC2)CC1 | inactive | inactive
C[N+](C)([O-])CCNc1ccc(NCC[N+](C)(C)[O-])c2c1C(=O)c1c(O)ccc(O)c1C2=O | inactive | inactive
CC(=O)OCC(=O)[C@@]12N=C(C)O[C@H]1C[C@H]1[C@@H]3CCC4=CC(=O)C=C[C@]4(C)[C@@H]3[C@@H](O)C[C@@]12C | inactive | inactive
c1cc(N[C@@H]2CCNC2)nc(-c2cnc3ccc(-c4cn[nH]c4)cn23)c1 | inactive | inactive
C[C@H](NC(=O)Cc1cc(F)cc(F)c1)C(=O)N[C@H](C(=O)OC(C)(C)C)c1ccccc1 | inactive | inactive
CC(=CC(=O)Nc1ccccc1C(=O)O)c1ccc2ccccc2c1 | inactive | inactive
N#Cc1c(NC(=O)c2cccc3ccccc23)sc2c1CCCC2 | inactive | inactive
O=C(NNC(=O)c1ccc(CNS(=O)(=O)c2ccc(F)c(Cl)c2)cc1)c1ccccc1 | inactive | inactive

Structure (SMILES) | Potency [1] | outcome [2]
COC(=O)C1C2CC3c4[nH]c5cc(OC)ccc5c4CCN3CC2CC(OC(=O)c2cc(OC)c(OC)c(OC)c2)C1OC (stereo not drawn) | inactive | inactive
C[C@@H]1CC[C@@]2(OC1)OC1CC3C4CC=C5CC(O)CCC5(C)C4CCC3(C)C1[C@@H]2C (stereo partly drawn) | inactive | inactive
CC(C=CC=C(C)C=CC1=C(C)CCCC1(C)C)=CC=CC=C(C)C=CC=C(C)C=CC1=C(C)CCCC1(C)C | inactive | inactive
CC(C)N1[N]C(=C2C=c3cc(O)ccc3=N2)c2c(N)ncnc21 | inactive | inactive
O=C1c2c(O)cccc2[C@@H]([C@@H]2O[C@H](CO)[C@@H](O)[C@H](O)[C@H]2O)c2cc(CO)cc(O)c21 | inactive | inactive
Cc1ccc2nc(NCCN)c3ncc(C)n3c2c1 | inactive | inactive
OCC(O)C(O)C(O)CO (stereo not drawn) | inactive | inactive
CC(C)(C)c1nc2c3cc[nH]c(=O)c3c3cc(F)ccc3c2[nH]1 | inactive | inactive
O=C(c1ccc(F)cc1)N1CCC[C@H](c2nc(-c3ccc(F)cc3)no2)C1 | inactive | inactive
C[C@]12C=CC(=O)N[C@@H]1CC[C@H]1[C@H]3CC[C@@H](C(=O)Nc4cc(C(F)(F)F)ccc4C(F)(F)F)[C@@]3(C)CC[C@@H]12 | inactive | inactive
O=C(NC1CC1)c1cccc(-c2ccc3c(NC(=O)C4CC4)n[nH]c3c2)c1 | inactive | inactive
O=c1c(O)c(-c2ccc(O)c(O)c2)oc2cc(O)ccc12 | inactive | inactive
O=C(Nc1nnc(-c2ccco2)o1)c1cc(-c2ccccc2)nc2ccccc12 | inactive | inactive
O=C(C=CC#Cc1cccc(NS(=O)(=O)c2ccccc2)c1)NO | inactive | inactive
CCC(C)CCCCC(=O)N[C@@H](CCN)C(=O)NC(C(=O)N[C@H](CCN)C(=O)N[C@@H]1CCNC(=O)C([C@@H](C)O)NC(=O)[C@@H](CCN)NC(=O)[C@@H](CCN)NC(=O)[C@@H](CC(C)C)NC(=O)[C@H](Cc2ccccc2)NC(=O)[C@H](CCN)NC1=O)[C@@H](C)O (stereo partly drawn) ({Octanoyl(6-Me)}-[Dab][ξThr(3R)][dDab][dDab][Dab]F[dL][dDab][dDab][ξThr(3R)]; lactam 4-C) | inactive | inactive
NC(=O)Nc1cc(-c2ccc(CN3CCOCC3)cc2)sc1C(N)=O | inactive | inactive
CC(C)n1cnc2c(NCCc3ccc(O)cc3)nc(-c3csc4ccccc34)nc21 | inactive | inactive
